NPC1 promoter act = activates the NPC1 promoter; AID 485313; Potency, µM (top dose mostly 9.22 µM), most hits filed as activators; Huh7 NPC1 promoter luciferase reporter, 24 h; actives 2.4% (n = 320,000); note: nearly all actives have a fitted effect of over 60% in size
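NPC1 promoter–luciferase Huh7 cells; 24 h compound; luminescence.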
Rab9 promoter act = activates the Rab9 promoter; Huh7 Rab9 promoter-luciferase reporter, luminescence, 24 h; Potency, µM (doses to about 9.22 µM), usual class: activators; actives 2.8% (n = 320,000); AID 485297; note: nearly all actives have a fitted effect of over 60% in size
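Cell-based reporter: Huh7 stable for Rab9 promoter-driven luciferase, plated in reduced-serum medium with 10% FBS at 1500 cells/well, compound-treated 24 h at 37 °C, luminescence read after 10 min reagent.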
ELG1 genotoxic = genotoxicity induction in ELG1-luciferase HEK293T cells | Potency, µM (doses to about 46 µM), hits mostly activators | HEK293T ELG1-luciferase reporter, luminescence, 16 h | actives 1.3% (n = 330,000) | AID 504466; note: nearly all actives have a fitted effect of over 60% in size
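After overnight (16 hr) compound treatment at 37 °C, ELG1-luciferase HEK293T cells were lysed with ONE-Glo; luminescence quantified 30 min later at room temperature.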
ELG1 repair inh = inhibitors of ELG1-dependent DNA repair in HEK293T cells; HEK293T ELG1-luciferase reporter, luminescence, 16 h; DNA damage induced by 5-fluorouridine; Potency, µM (titrated, usually from 46.1 µM), hits mostly inhibitors; actives 2.3% (n = 330,000); note: nearly all actives have a fitted effect of over 55% in size
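Luminescence from the luciferase reporter, measured 30 min after ONE-Glo reagent at room temperature, was the read-out. Beforehand, 2,000 cells per well were exposed for 16 hr at 37 °C to 5-fluorouridine together with compound or vehicle.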
SMN2 splice enh = SMN2 splice variant enhancement. HEK293 SMN2-luciferase splicing reporter, luminescence, 30-36 h. Potency, µM (series often up to 46.1 µM), usual class: activators. actives 2.8% (n = 210,000); note: nearly all actives have a fitted effect of over 55% in size
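qHTS luciferase splicing reporter: luminescence rises when SMN2 exon 7 is included in transfected HEK293 cells. Compound exposure lasted 30-36 h at 37C, with 4.5 mM final sodium butyrate as control, followed by a ONE-Glo read.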
FLuc modulator = inhibits or activates purified firefly luciferase, miR-21 counter-screen; actives 6.9% (n = 360,000); purified FLuc, Km substrates, luminescence inhibition; P08659; AID 588342; Potency, µM (doses to about 57.5 µM), actives largely listed as inhibitors; note: nearly all actives have a fitted effect of over 55% in size
Target sequence (P08659 whole entry, looked up): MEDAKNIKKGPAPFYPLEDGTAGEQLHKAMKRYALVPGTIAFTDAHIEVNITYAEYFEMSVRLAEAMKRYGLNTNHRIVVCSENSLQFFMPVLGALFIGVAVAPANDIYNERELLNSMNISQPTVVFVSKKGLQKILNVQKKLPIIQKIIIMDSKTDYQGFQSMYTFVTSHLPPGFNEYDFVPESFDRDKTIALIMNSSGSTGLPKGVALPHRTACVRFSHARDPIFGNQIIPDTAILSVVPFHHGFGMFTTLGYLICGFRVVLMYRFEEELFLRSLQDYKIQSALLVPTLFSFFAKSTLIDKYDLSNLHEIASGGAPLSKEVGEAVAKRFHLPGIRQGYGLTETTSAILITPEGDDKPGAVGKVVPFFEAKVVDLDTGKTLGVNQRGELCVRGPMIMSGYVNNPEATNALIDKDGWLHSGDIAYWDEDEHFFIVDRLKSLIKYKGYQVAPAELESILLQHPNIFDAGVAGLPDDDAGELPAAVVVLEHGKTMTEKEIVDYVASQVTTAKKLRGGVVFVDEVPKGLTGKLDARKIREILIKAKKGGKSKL
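Purified P. pyralis luciferase, 10 nM final, with Km-level 10 uM D-luciferin and 10 uM ATP in 50 mM Tris acetate pH 7.5, 10 mM Mg acetate, 0.01% Tween-20, 0.05% BSA; 6-point qHTS titration about 60 µM downward; luminescence read.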
Numbers stand for hits; – = inactive; ? = inconclusive; · = no result given. An excerpt weighted towards active compounds, which were near 9.4% of everything screened. Calls come from the whole dose curve; as a rule, active = well fitted curve in the direction sought with a large enough effect; inconclusive = small, poorly fitted or top-dose-only effect, or another doubt; inactive = no such curve, though single readings can be large; an effect the other way counts as inactive or inconclusive.

SMILES	NPC1 promoter act	Rab9 promoter act	ELG1 genotoxic	ELG1 repair inh	SMN2 splice enh	FLuc modulator
CC(=O)c1ccc(NC(=O)c2cnsn2)cc1	2µM	1µM	?	?	·	12µM
C/C(=C\C(=O)c1ccccc1)Nc1ccc(Br)c(Cl)c1	–	?	–	?	–	21µM
COc1ccc(OC)c(NC(=O)c2cnn(-c3ccccc3)c2C)c1	–	–	–	–	·	?
O=C(O)CN1C(=O)/C(=C\c2cccc(OCc3ccccc3)c2)SC1=S	–	–	–	?	·	15µM
CCN(CC)c1ccc(NC(=O)c2ccc(Br)o2)cc1	1.6µM	0.79µM	?	?	11µM	5.4µM
O=C(NC1CC(=O)N(c2ccc(F)cc2)C1)c1cc2ccccc2o1 (centres undefined)	·	·	·	·	·	–
CC(=O)N[C@H](CC(C)C)C(=O)O	·	·	·	·	–	·
O=C(CSc1ccc(-c2nc3ccccc3[nH]2)cn1)N1CCN(C(=O)c2ccco2)CC1	–	–	–	16.4µM	–	10.7µM
CC1CCN(c2nc3ccc(C(=O)NC(C)C)cc3s2)CC1	·	·	·	·	0.79µM	1.7µM
CCn1cc(Br)c(C(=O)Nc2ccc(F)c(Cl)c2)n1	2.24µM	2.82µM	?	?	–	16.9µM
S=C(Nc1ccc(Oc2ccccc2)cc1)NC1CCCC1	–	–	–	–	?	?
CCc1ccc(NC(=O)Cn2c(=O)n(Cc3nc(C)no3)c(=O)c3cc4c(cc32)OCO4)cc1	·	·	·	·	·	–
c1ccc(Nc2nc(-c3cccnc3)cs2)nc1	1µM	0.562µM	?	?	11.2µM	1.51µM
Cc1ccccc1CN1CCN(c2nc3ccccc3s2)CC1	1.6µM	1.4µM	21µM	?	·	4.8µM
CCN(CCNC(=O)Nc1ccc(Cl)cc1)c1ccccc1	–	–	–	5.2µM	–	–
CC(C)C[C@H]1CNC(=O)C(=O)N1C[C@H](C)NC(=O)Cc1ccccc1	–	–	–	–	·	–
CCc1nnc(NS(=O)(=O)c2ccc(NC(=O)/C=C/c3ccccc3Cl)cc2)s1	–	–	–	–	–	19µM
CCc1ccc(NC(=O)CSc2nc3c(sc4ccccc43)c(=O)n2CCCOC)cc1	·	·	·	·	·	–
COc1ccc(-n2cc(CN3CCCC3)c(-c3cccc(F)c3)n2)cc1	–	–	–	–	·	?
O=c1[nH]c(/C=C/c2ccccc2[N+](=O)[O-])nc2ccccc12	?	?	–	?	–	–
CC(=O)Cn1nnc2sc(-c3ccccc3)cc2c1=O	?	?	?	?	14µM	?
Oc1ccccc1CNc1cnc2ccccc2c1	?	?	?	?	?	11µM
CC(C)(C)OC(=O)NCCCCCNC(=O)c1[nH]cnc1C(=O)Nc1ccccc1	–	–	–	?	·	?
CC1(C)CC(=O)c2cnc(N3CCc4ccccc43)nc2C1	2.8µM	3.5µM	?	?	·	2.1µM
COc1cc(OC)cc(C(=O)Nc2cc(-c3cn4cccnc4n3)ccc2C)c1	–	–	–	–	–	?
Cc1ccc(CCNC(=O)c2c(C)oc3ncn(CC(C)C)c(=O)c23)cc1	·	·	·	·	·	–
CCc1ccc(CNC(=O)c2cnc3sc(N(CC)CC)nn3c2=O)cc1	·	·	·	·	·	–
COc1ccc(OCc2cc(C(=O)NC3CCOC(C)(C)C3)no2)c2ccccc12 (centres undefined)	2.8µM	3.5µM	?	?	·	8.5µM
CCC(C(=O)N1CCN(c2ccccc2F)CC1)n1nc(C)c2sc3ccccc3c2c1=O (centres undefined)	·	·	·	·	·	15.1µM
